For test [1], the target named is Luciferin 4-monooxygenase (Photinus pyralis) (UniProt P08659). As to the kind of experiment: qHTS assay to identify small molecule inhibitors of firefly luciferase (AID 1224835). Further: nearly all actives have a fitted effect of over 25% in size. Further: potency means the concentration at half of the fitted maximal effect. Put shortly: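 Quantitative HTS format; KM concentrations of both substrates. Purified P. pyralis FLuc activity quantified from luminescence images.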
Test [2] can be described thus: qHTS assay to identify small molecule agonists of the constitutive androstane receptor (CAR) signaling pathway - cell viability counter screen (AID 1224836). Further: nearly all actives have a fitted effect of over 45% in size. In short, it runs like this:
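HepG2-CYP2B6-hCAR, 2500 cells/well, 4 h pre-incubation; cpd 15 conc + PK11195 0.75 uM final; 23 h, 37 C/5% CO2; CellTiter-Fluor, fluorescence.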

Test [3] in a line: qHTS assay to identify small molecule antagonists of the constitutive androstane receptor (CAR) signaling pathway - cell viability counter screen (AID 1224837). Further: nearly all actives have a fitted effect of over 45% in size. Put shortly: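 Read-out: CellTiter-Fluor fluorescence after 23 hr at 37 C/5% CO2. Cells: HepG2 double-stable for hCAR and CYP2B6-2.2kb. Compounds tested at 15 concentrations in the presence of CITCO, final concentration 50 nM.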

For test [4], the target named is Nuclear receptor subfamily 1 group I member 3 (Homo sapiens) (UniProt Q14994). Put plainly: qHTS assay to identify small molecule antagonists of the constitutive androstane receptor (CAR) signaling pathway (AID 1224838).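 Further: HepG2 cells stably expressing hCAR with CYP2B6 luciferase reporter stimulated by CITCO; nearly all actives have a fitted effect of over 40% in size.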 Put shortly: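 Read-out: ONE-Glo luciferase luminescence after 30 min at room temperature. HepG2-CYP2B6-hCAR double-stable cells, compounds in 15-point titration plus 50 nM CITCO final, 24 h at 37 C/5% CO2.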

Test [5] shares this target. Put plainly: qHTS assay to identify small molecule agonists of the constitutive androstane receptor (CAR) signaling pathway (AID 1224839). Further: nearly all actives have a fitted effect of over 15% in size. Further: potency means the concentration at half of the fitted maximal effect.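 On activation: HepG2 cells stably carrying human CAR and a CYP2B6 luciferase reporter.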 Put shortly:
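HepG2-CYP2B6-hCAR cells, 2500/well, 4 h pre-incubation; compounds 15 conc.; PK11195 0.75 uM final; 24 h, 37 C/5% CO2; ONE-Glo luciferase read.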

The nature of test [6]: qHTS assay to identify small molecule antagonists of the estrogen related receptor signaling pathway with the pleiotropic PPARgamma coactivator (PGC) from Tox21 10K library - cell viability counter screen (AID 1224840; active means well fitted cell-killing curve with a large enough effect in the repeat runs, not every such curve was filed as active; further: nearly all actives have a fitted effect of over 40% in size). Put shortly: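 Fluorescence read-out of CellTiter-Fluor viability reagent, added after cells had been exposed to compound in DMSO for 17.5 h at 37 C; 30 min development at 37 C/5% CO2. Cells: PGC/ERR line, 2,000/well.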

A short description of test [7]: qHTS assay to identify small molecule agonists of the hypoxia (HIF-1) signaling pathway - cell viability counter screen (AID 1224844; calls by dose curve; further: nearly all actives have a fitted effect of over 50% in size). In short, it runs like this: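 CellTiter-Glo luminescence read-out, 30 min RT, taken in the same wells as the beta-lactamase HRE reporter assay; HRE-bla ME-180 cells, 0.5% dialyzed FBS, 17 hr compound treatment at 37C, 5% CO2.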
Test [8] is described as follows: qHTS assay to identify small molecule agonists of H2AX (AID 1224845; active means well fitted activation curve with a large enough effect in the signal ratio in the repeat runs, not every such curve was filed as active; the % refers to the signal ratio). In short, it runs like this: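 Wild-type CHO-K1 cells plated overnight, then exposed 3 hr at 37C to compounds at 15 concentrations (0.76% DMSO). Lysed, then HTRF anti-pH2AX(S139)-cryptate/anti-H2AX-d2 detection after 24 hr at room temperature; emissions 665 and 620 nm.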
A short description of test [9]: qHTS assay to identify small molecule agonists of the hypoxia (HIF-1) signaling pathway (AID 1224846; active means well fitted activation curve with a large enough effect in the signal ratio in the repeat runs, not every such curve was filed as active; the % refers to the signal ratio). Put shortly:
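Beta-lactamase FRET read-out (CCF4-AM substrate) from ME-180 cells carrying an HRE-driven bla reporter, after 17 hrs compound exposure at 37C/5% CO2. Cells were seeded at 2,000 per well in 0.5% dialyzed FBS medium and preincubated 5 hrs.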

A short description of test [10]: qHTS assay to identify small molecule agonists of H2AX - cell viability counter screen (AID 1224847; calls by dose curve; further: top concentration of the series differs between compounds; nearly all actives have a fitted effect of over 30% in size). In short, it runs like this:
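Cells plated first: CHO-K1, 1000 per well in 10% FBS medium, incubated overnight at 37C. Then 15-point compound titration added (final DMSO 0.76%) for 3 hr. Finally CellTiter-Glo added and luminescence read.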

Test [11] in a line: qHTS RealTime-Glo MT Cell Viability Assay in HepG2 cells - 24 hour (AID 1224867). Further: nearly all actives have a fitted effect of over 50% in size. In short, it runs like this:
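Luminescence read-out: viable HepG2 cells reduce a prosubstrate to a NanoLuc substrate, giving a signal proportional to live cell number. Reads taken at 0, 8, 16, 24, 32 and 40 h of compound exposure at 37 C.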

Test [12] is described as follows: qHTS RealTime-Glo MT Cell Viability Assay in HEK293 cells - 32 hour (AID 1224868). Further: nearly all actives have a fitted effect of over 50% in size. Further: potency means the concentration at half of the fitted maximal effect. Put shortly: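 Nonlytic real-time viability readout: viable cells convert prosubstrate to NanoLuc substrate, giving luminescence proportional to live cell number. HEK293, 600 cells/well, compound added after 5 h, continuous culture at 37 C.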
Test [13] can be described thus: A CellTox Green Cytotoxicity Assay to monitor cytotoxicity in HEK293 cells - 0 hour (AID 1224869). Further: nearly all actives have a fitted effect of over 50% in size. In short, it runs like this: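 Read-out: fluorescence of a cell-impermeant cyanine dye staining DNA of dead cells, proportional to cytotoxicity. HEK293, 600 cells/well with reagent, compound (23 nL DMSO) added after 5 h; reads at 0, 8, 16, 24, 32, 40 h.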
The nature of test [14]: qHTS RealTime-Glo MT Cell Viability Assay in HepG2 cells - 40 hour (AID 1224870). Further: nearly all actives have a fitted effect of over 50% in size. Put shortly:
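HepG2 cells mixed with RealTime-Glo MT reagents (NanoLuc plus cell-permeant prosubstrate) were seeded at 600 cells/well, incubated 5 h at 37 C/5% CO2, then pinned with compounds in DMSO; nonlytic luminescence tracked viability during 40 h treatment.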

Test [15] is described as follows: qHTS assay to identify small molecule antagonists of the estrogen related receptor (ERR) signaling pathway from Tox21 library - cell viability counter screen (AID 1224834). Further: nearly all actives have a fitted effect of over 30% in size. Further: potency means the concentration at half of the fitted maximal effect. In short, it runs like this:
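Multiplexed viability counter screen in ERR cells: 17.5 h compound exposure at 37 C, CellTiter-Fluor added, 30 min at 37 C/5% CO2, fluorescence read.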

In test [16] the target is Thyrotropin receptor (Homo sapiens) (UniProt P16473). As to the kind of experiment: qHTS assay to identify small molecule agonists of the thyroid stimulating hormone receptor (TSHR) signaling pathway (AID 1224843; calls by dose curve; further: nearly all actives have a fitted effect of over 45% in size). In short, it runs like this: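 Using 15 concentrations per compound in triplicate, cAMP production was monitored in TSHR-HEK293 cells after 30 min compound incubation at RT; HTRF reagents followed, with fluorescence intensity recorded after 1 h.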

A short description of test [17]: qHTS assay to identify small molecule antagonists of the estrogen related receptor signaling pathway with the pleiotropic PPARgamma coactivator (PGC) from Tox21 10K library (AID 1224841; call rule not given here; further: potency means the concentration at half of the fitted maximal effect). In short, it runs like this:
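Luminescence read-out (One-Glo luciferase reagent, 30 min at room temperature) from PGC/ERR cells exposed to DMSO-dissolved test compounds for 18 h at 37 C; cells, 2,000 per well, had been preincubated 6 h before compound transfer.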

Test [18] can be described thus: qHTS assay to identify small molecule agonists of the estrogen related receptor signaling pathway with the pleiotropic PPARgamma coactivator (PGC) from Tox21 10K library (AID 1224842). Further: nearly all actives have a fitted effect of over 15% in size. Put shortly:
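PGC/ERR reporter cells (NTP line) were seeded 2,000 per well, rested 6 h at 37 C/5% CO2, then pin-dosed with compounds in DMSO for 18 h at 37 C; luciferase read by One-Glo luminescence after 30 min at room temperature.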

A short description of test [19]: qHTS assay to identify small molecule agonists of the estrogen related receptor (ERR) signaling pathway from Tox21 library (AID 1224849; calls by dose curve; further: nearly all actives have a fitted effect of over 15% in size). As to conditions: ERR reporter cell line, ONE-Glo luciferase, 18 h; at 92.4 µM (top of the series) unless noted. Put shortly:
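Luminescence readout (ONE-Glo, 30 min RT) after 18 h compound exposure at 37 C of NTP-supplied ERR reporter cells; cells were plated 6 h before compound addition by pin tool.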

A short description of test [20]: qHTS assay to identify small molecule antagonists of the estrogen related receptor (ERR) signaling pathway from Tox21 library (AID 1224848). Further: nearly all actives have a fitted effect of over 50% in size. Further: potency means the concentration at half of the fitted maximal effect. In short, it runs like this:
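Tox21 10K compounds in DMSO tested for ERR pathway antagonism in NTP's ERR cell line; 18 h, 37 C exposure; ONE-Glo luminescence.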

A number with no mark means an inactive call. Records with an inconclusive call do not appear. The source made the active and inactive calls. Unless noted, the call rests on the fitted dose curve; in most records, active means well fitted curve in the direction sought with a large enough effect in the repeat runs; inconclusive means weak or mixed curves; inactive means no such curve, though single readings can be large; an effect the other way counts as inactive or inconclusive.
On the % scale 0 is the no-effect control and ±100 the full control effect.

Chain of Nuclear receptor subfamily 1 group I member 3 (Homo sapiens) (Q14994 whole entry, looked up): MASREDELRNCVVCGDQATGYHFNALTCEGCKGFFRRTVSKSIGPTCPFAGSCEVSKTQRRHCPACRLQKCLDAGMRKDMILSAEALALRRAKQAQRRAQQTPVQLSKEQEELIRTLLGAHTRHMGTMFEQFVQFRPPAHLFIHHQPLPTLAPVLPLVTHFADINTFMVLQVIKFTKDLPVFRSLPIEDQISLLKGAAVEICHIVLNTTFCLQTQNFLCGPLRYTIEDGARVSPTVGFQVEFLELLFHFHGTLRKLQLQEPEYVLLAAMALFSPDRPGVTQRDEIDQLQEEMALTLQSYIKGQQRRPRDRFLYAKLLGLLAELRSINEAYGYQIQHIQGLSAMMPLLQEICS
Chain of Luciferin 4-monooxygenase (Photinus pyralis) (P08659 whole entry, looked up): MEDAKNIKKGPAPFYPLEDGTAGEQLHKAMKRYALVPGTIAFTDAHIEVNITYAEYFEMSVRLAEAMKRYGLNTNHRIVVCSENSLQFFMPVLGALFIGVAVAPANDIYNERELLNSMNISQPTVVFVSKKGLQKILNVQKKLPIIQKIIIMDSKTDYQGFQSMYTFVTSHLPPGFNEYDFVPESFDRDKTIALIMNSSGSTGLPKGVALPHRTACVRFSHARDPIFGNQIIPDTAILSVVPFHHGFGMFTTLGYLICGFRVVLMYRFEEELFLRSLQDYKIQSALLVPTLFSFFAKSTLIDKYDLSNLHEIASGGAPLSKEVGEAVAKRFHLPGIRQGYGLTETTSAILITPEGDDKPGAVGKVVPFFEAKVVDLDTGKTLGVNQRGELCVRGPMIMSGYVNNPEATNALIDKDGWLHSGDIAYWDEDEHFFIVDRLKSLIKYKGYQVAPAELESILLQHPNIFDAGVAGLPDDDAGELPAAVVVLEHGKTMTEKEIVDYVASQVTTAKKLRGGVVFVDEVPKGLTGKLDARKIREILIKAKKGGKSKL
Chain of Thyrotropin receptor (Homo sapiens) (P16473 whole entry, looked up): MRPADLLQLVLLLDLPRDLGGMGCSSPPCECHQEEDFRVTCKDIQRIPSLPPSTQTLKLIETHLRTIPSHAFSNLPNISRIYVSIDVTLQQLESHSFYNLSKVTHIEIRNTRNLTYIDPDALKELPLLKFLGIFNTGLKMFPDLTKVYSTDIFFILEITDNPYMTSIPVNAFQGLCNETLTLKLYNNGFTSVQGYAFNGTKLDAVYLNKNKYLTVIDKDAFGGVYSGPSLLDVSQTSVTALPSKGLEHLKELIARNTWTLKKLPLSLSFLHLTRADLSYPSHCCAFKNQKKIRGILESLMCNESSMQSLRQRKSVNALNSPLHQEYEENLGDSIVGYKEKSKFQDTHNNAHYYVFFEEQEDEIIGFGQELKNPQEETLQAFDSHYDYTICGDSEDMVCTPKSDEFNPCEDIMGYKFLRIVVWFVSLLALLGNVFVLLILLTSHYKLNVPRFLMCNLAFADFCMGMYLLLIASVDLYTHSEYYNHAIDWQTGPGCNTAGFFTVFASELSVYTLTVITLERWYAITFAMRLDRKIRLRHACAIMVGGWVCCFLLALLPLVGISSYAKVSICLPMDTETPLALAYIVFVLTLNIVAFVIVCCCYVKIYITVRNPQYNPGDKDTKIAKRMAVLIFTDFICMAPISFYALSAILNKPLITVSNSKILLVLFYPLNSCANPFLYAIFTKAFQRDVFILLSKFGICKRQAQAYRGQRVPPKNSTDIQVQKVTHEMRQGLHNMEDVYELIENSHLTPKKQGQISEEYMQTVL

On to `CO[C@@H]1[C@@H](O[C@@H]2O[C@H](C)[C@@H](O[C@H]3C[C@@](C)(O)[C@@H](O)[C@H](C)O3)[C@H](N(C)C)[C@H]2O)[C@@H](CC=O)C[C@@H](C)[C@@H](O[C@@H]2CC[C@H](N(C)C)[C@@H](C)O2)/C=C/C=C/C[C@@H](C)OC(=O)C[C@H]1OC(C)=O`, for which the Potency result in test [1], in test [2], in [3], in test [4], in [5] and in [6] was “inactive” in each case. Besides, the Potency entry in [7], in [8], in test [10], in test [12], in test [13] and in test [14] was “inactive” throughout. Besides, the call in test [9] and in test [11] was inactive.
Regarding `Clc1cccc(C(c2ccc3nc[nH]c3c2)n2ccnc2)c1` (centres undefined), the Potency entry in [1], in test [2], in [3], in [4], in [6] and in [7] was “inactive” in each case. The Potency result in test [10], in [13] and in test [14] was “inactive” each time. Besides, the call in [11] was inactive.
For the compound `O=[N+]([O-])c1ccccc1CCO`, the Potency entry in [15], in test [2], in [3], in test [6], in [16] and in test [7] was “inactive” each time. The Potency result in test [8], in test [10], in [12], in [13] and in [14] was “inactive” in each case. Besides, the result in test [9] was inactive.
For the compound `O=C1c2ccccc2C(=O)c2c1ccc(O)c2O`, in test [1], the Potency was 34.7 µM (active). Further, the Potency result in test [2], in [3], in [4], in test [5], in test [6] and in [7] was “inactive” in each case. In addition, the Potency result in [12] and in [14] was “inactive” each time. The compound was called inactive in test [9] and in [11].
`Cc1ccc(NC(=O)c2ccc(CN3CCN(C)CC3)cc2)cc1Nc1nccc(-c2cccnc2)n1`: the Potency in test [15] is 23.7 µM (active); in test [5], 13.3 µM (active); in test [12], 21.3 µM (active). Also, the Potency entry in [4], in [6], in [16], in test [7], in test [8] and in test [14] was “inactive” throughout. Also, in [11], the outcome was inactive.
With `CC(C)C/C=C(\C=O)c1ccccc1`, the Potency entry in [1], in test [2], in [3], in [4], in [5] and in test [6] was “inactive” throughout. The Potency entry in test [17], in test [18], in test [16], in test [7], in test [8] and in [10] was “inactive” each time. Further, the Potency entry in test [12] and in [13] was “inactive” each time. Moreover, the compound was classed as inactive in test [9] and in [11]. Further, the activity change, positive = activation in test [19] is -20.3%.
As to `C[C@H](N)C(=O)N[C@@H](C)C(=O)NC1[C@H]2CN(c3nc4c(cc3F)c(=O)c(C(=O)O)cn4-c3ccc(F)cc3F)C[C@@H]12` (some centres undefined), the Potency result in test [1], in [2], in [3], in test [4], in test [6] and in [17] was “inactive” in each case. The Potency result in [16], in test [7], in [8], in test [20], in test [12] and in [14] was “inactive” throughout.
Consider `O=C(Nc1ccccc1)c1cc([N+](=O)[O-])ccc1Cl`, for which the Potency result in [1], in [2], in test [3], in test [4], in [5] and in test [6] was “inactive” each time. Moreover, the Potency result in [18], in [16], in test [7], in test [8], in test [10] and in test [12] was “inactive” in each case. For the same compound, the Potency entry in [13] and in [14] was “inactive” each time. For the same compound, the results for the Potency in [17] and in test [20] were 15.4 µM (active) and 54.5 µM (active), respectively. Moreover, the activity change, positive = activation in test [19] was -35.1%. The compound was called inactive in test [11].

Values taken from PubChem BioAssay (Tox21).
